Laboratory results published in PubChem BioAssay AID1159580 (chemical genetic matrix, 2015).
“And” between values parts separate entries of the source, which are not always exact repeats. Identical values can stand only once. The whole screen tested about 5,500 compounds, of which about 2,000 (36%) were called active. Another 18% or so got no clear call; they are omitted. No stated cut-off is given here; in the data, active means normalized growth mostly below about 0.91 (no sharp cut-off); inconclusive means no clear call, values can overlap the other calls; inactive means mostly above about 0.92. This is one part of the list.

Test: chemical genetic growth profiling, strain panel (AID 1159580);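 further: tested at 20 µM; growth read once vehicle control cultures reached saturation at 30 °C; 1 = growth at the plate median or of vehicle wells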
Conditions: S. cerevisiae deletion strains, growth OD

Measured: normalized growth

CC(=O)O[C@H]1C[C@@H](O)C(C)(C)C2C[C@@H](OC(C)=O)[C@]3(C)C(CC[C@@]4(C)[C@H](c5ccoc5)OC(=O)C5OC543)[C@]21C (stereo partly specified)
inactive: locus YAL013W, strain DEP1, stronger effect = lower value 0.994 | locus YAL021C, strain ccr4, stronger effect = lower value 1.02 | locus YAL026C, strain drs2, stronger effect = lower value 1.01 | locus YAL030W, strain snc1, stronger effect = lower value 1 | locus YBL061C, strain skt5, stronger effect = lower value 1 | locus YBR009C, strain hhf1, stronger effect = lower value 0.997 | locus YBR021W, strain FUR4, stronger effect = lower value 1.03 | locus YBR023C, strain chs3, stronger effect = lower value 1.01 | locus YBR171W, strain sec66, stronger effect = lower value 1.01 | locus YBR229C, strain ROT2, stronger effect = lower value 0.948 | locus YBR231C, strain swc5, stronger effect = lower value 0.998 | locus YBR279W, strain paf1, stronger effect = lower value 0.999 | locus YCL011C, strain gbp2, stronger effect = lower value 0.999 | locus YCL016C, strain dcc1, stronger effect = lower value 0.997 | locus YCL029C, strain bik1, stronger effect = lower value 0.984 | locus YCL061C, strain MRC1, stronger effect = lower value 1.01 | locus YCL069W, strain vba3, stronger effect = lower value 1 | locus YCR088W, strain abp1, stronger effect = lower value 1.01 | locus YDL005C, strain med2, stronger effect = lower value 1 | locus YDL035C, strain GPR1, stronger effect = lower value 0.984 | locus YDL040C, strain nat1, stronger effect = lower value 1 | locus YDL074C, strain BRE1, stronger effect = lower value 0.952 | locus YDL101C, strain DUN1, stronger effect = lower value 0.986 | locus YDL185W, strain tfp1, stronger effect = lower value 0.97 | locus YDL192W, strain arf1, stronger effect = lower value 0.97 | locus YDR001C, strain nth1, stronger effect = lower value 1.01 | locus YDR069C, strain doa4, stronger effect = lower value 1.01 | locus YDR101C, strain arx1, stronger effect = lower value 0.973 | locus YDR137W, strain rgp1, stronger effect = lower value 1 | locus YDR159W, strain sac3, stronger effect = lower value 1.01 | locus YDR162C, strain NBP2, stronger effect = lower value 0.977 | locus YDR195W, strain ref2 0.985 | locus YDR297W, strain sur2, stronger effect = lower value 1.01 | locus YDR318W, strain mcm21, stronger effect = lower value 0.984 | locus YDR334W, strain swr1, stronger effect = lower value 1.01 | locus YDR335W, strain msn5, stronger effect = lower value 0.996 | locus YDR388W, stronger effect = lower value 1 | locus YDR392W, strain spt3, stronger effect = lower value 1.02 | locus YDR502C, strain sam2, stronger effect = lower value 1.01 | locus YEL003W, strain gim4, stronger effect = lower value 1 | locus YEL037C, strain rad23, stronger effect = lower value 0.997 | locus YEL061C, strain CIN8 (second series), stronger effect = lower value 1.01 | locus YER015W, strain faa2, stronger effect = lower value 1.01 | locus YER016W, strain bim1, stronger effect = lower value 1 | locus YER110C, stronger effect = lower value 0.97 | locus YER111C, strain swi4, stronger effect = lower value 1.02 | locus YER155C, strain BEM2 (second series), stronger effect = lower value 1.02 | locus YER155C, strain BEM2, stronger effect = lower value 1.02 | locus YER167W, strain BCK2, stronger effect = lower value 0.988 | locus YFR010W, strain ubp6, stronger effect = lower value 1.01 | locus YGL078C, strain dbp3, stronger effect = lower value 0.983 | locus YGL086W, strain mad1, stronger effect = lower value 0.997 | locus YGL167C, strain pmr1, stronger effect = lower value 0.999 | locus YGL173C, strain kem1, stronger effect = lower value 1.01 | locus YGL227W, strain vid30, stronger effect = lower value 1 | locus YGL240W, strain doc1, stronger effect = lower value 1 | locus YGL248W, strain PDE1, stronger effect = lower value 0.975 | locus YGL253W, strain hxk2, stronger effect = lower value 1.02 | locus YGR078C, strain PAC10, stronger effect = lower value 1 | locus YGR135W, strain pre9, stronger effect = lower value 1.03 | locus YGR229C, strain SMI1, stronger effect = lower value 0.976 | locus YGR252W, strain gcn5, stronger effect = lower value 0.966 | locus YHR013C, strain ard1, stronger effect = lower value 1.01 | locus YHR027C, strain rpn1, stronger effect = lower value 1.01 | locus YHR030C, strain SLT2, stronger effect = lower value 0.987 and 0.952 | locus YHR079C, strain IRE1 (second series), stronger effect = lower value 0.99 | locus YHR079C, strain IRE1, stronger effect = lower value 0.974 | locus YHR094C, strain hxt1, stronger effect = lower value 0.979 | locus YHR129C, strain ARP1, stronger effect = lower value 0.993 | locus YHR142W, strain chs7, stronger effect = lower value 0.999 | locus YHR200W, strain rpn10, stronger effect = lower value 0.99 | locus YIL066C, strain RNR3, stronger effect = lower value 0.957 | locus YIL073C, strain SPO22, stronger effect = lower value 1.04 | locus YIL125W, strain kgd1, stronger effect = lower value 0.983 | locus YIR030C, strain dcg1, stronger effect = lower value 0.992 | locus YJL092W, strain hpr5, stronger effect = lower value 1.01 | locus YJL095W, strain BCK1 (second series), stronger effect = lower value 1.01 | locus YJL095W, strain BCK1, stronger effect = lower value 1.03 and 1 | locus YJL115W, strain asf1, stronger effect = lower value 1 | locus YJL129C, strain trk1, stronger effect = lower value 1.01 | locus YJL134W, strain LCB3, stronger effect = lower value 0.978 | locus YJL154C, strain vps35, stronger effect = lower value 1 | locus YJL164C, strain tpk1, stronger effect = lower value 1.01 | locus YJL166W, strain qcr8, stronger effect = lower value 0.999 | locus YJL168C, strain set2, stronger effect = lower value 0.997 | locus YJL187C, strain SWE1 (second series), stronger effect = lower value 0.999
